# Source: PubChem BioAssay
# This is a sample that favours compounds with a hit; in the whole collection about 6.9% have one here.
# Beta cell apopt: blocks beta cell apoptosis. INS-1E cytokine-induced death, ATP luminescence, 48 h; percent of positive-control rescue, neutral wells zero. protection from apoptosis, % (concentration not given with the values). 300,000 tested, 0.8% active;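 active = Every replicate reaches about 75%, or at least half do and their mean reaches it too, limit read from the data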;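 also: 0% = cytokine-treated negative control wells and 100% = positive control rescue; higher means more ATP so stronger rescue from cytokine killing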
# SKKanGAS inh: blocks kanamycin growth of S. pyogenes SKKanGAS strain. BacTiter-Glo, 6 h. inhibition, % at 7.5 µM. 300,000 tested, 1.3% active. AID 1662;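 active = mean replicate score, as percent of positive control median, at least 50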;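 also: strain carries kanamycin resistance gene driven by streptokinase promoter and grows in 40 µg/ml kanamycin; loss of luminescence reflects streptokinase promoter inhibition or plain growth inhibition; 0% = median of DMSO wells and 100% = positive control at its reference dose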
# CSC inhib: cancer stem cell inhibition. cancer stem cell-like cells viability, luminescence. inhibition, % at 7.5 µM. 300,000 tested, 1.1% active. AID 2717; in the data active = inhibition above about 75%; tested in HMLE shEcad cells
# Mdm2-MdmX inh: disrupts the human Mdm2-MdmX interaction; O15151+Q00987; SaOS-2 split-luciferase Mdm2/MdmX complementation, luminescence; inhibition, % at 8 µM; 330,000 tested, 3% active; AID 485346;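 active = inhibition of at least 50% at 8 µM in the primary screen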
# MPTP block: permeability transition pore inhibition; isolated mouse mitochondria, Ca2+ swelling absorbance, 30 min; inhibition, % at 10 µM; 360,000 tested, 1.4% active;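 active = inhibition of 50% or more, scaled per plate between neutral and stimulator controls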;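 also: 0% = DMSO wells given calcium and 100% = 1 mM EGTA wells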
# GRIN3A LBD mod: NR3A (human) ligand-binding domain modulation. Tm shift relative to glycine control, % at 25 µM. 340,000 tested, 2.5% active. NR3A LBD differential scanning fluorimetry, Tm shift; 0% = protein alone, 100% = glycine-bound protein;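 active = melting temperature shift of at least 10% of the positive control shift, at one fixed dose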
# An asterisk follows results filed as active; . = no result shown.
SMILES,Beta cell apopt,SKKanGAS inh,CSC inhib,Mdm2-MdmX inh,MPTP block,GRIN3A LBD mod
O=C1CC(c2ccccc2)CN1C(=O)c1ccccc1 (stereo not drawn),0.7,-8.9,-8.1,-2.3,3.1,12.5*
O=C(Nc1ccccc1)c1cc(S(=O)(=O)N2CCOCC2)cs1,0.3,1.6,14.6,-3.5,-0.9,0.7
O=C(COC(=O)CNC(=O)c1ccc(Cl)cc1Cl)NC1CCCCCCC1,-5.5,-3.2,-8.3,9.2,-1.1,0.8
COc1ccccc1C(CNC(=O)c1ccc(S(=O)(=O)N2CCCCC2)cc1)N(C)C (stereo not drawn),-8.0,.,-8.1,-16.8,-0.2,-0.4
Oc1c(C(Nc2ccccn2)c2cccnc2)cc(Cl)c2cccnc12 (stereo not drawn),84.6*,94.7*,-2.8,31.1,-0.3,-4.5
O=C(O)Cc1ccc(O)c(O)c1,-5.0,-0.5,-5.6,7.8,-1.4,0.3
O=C(Cc1ccccc1)NN=Cc1ccccc1,.,.,.,.,-0.9,0.5
COc1ccc2[nH]cc(CCNC(=O)c3ccc([N+](=O)[O-])cc3)c2c1,6.2,3.9,3.2,10.5,-0.1,12.1*
Cc1c(C(=O)NCc2ccc(F)cc2)sc(=O)n1Cc1ccccc1F,.,.,.,.,-2.3,.
CCOc1ccc(/C=C(\C(=O)O)c2ccc(S(=O)(=O)N3CCOCC3)s2)cc1OC,-3.3,5.3,.,-7.8,-1.2,12.2*
O=C(N/N=C/c1ccccc1O)C(=O)N1CCCCCC1,-1.6,3.5,20.4,3.2,0.3,11.3*
O=C(N/N=C/c1cc2c(cc1Cl)OCO2)c1ccncc1,-5.4,-7.2,-7.5,-4.5,-0.8,2.9
O=C(NC(=S)NNC(=O)c1ccccc1O)c1ccccc1,.,93.2*,21.5,18.3,3.3,-7.3
COc1cc(C(C)=O)ccc1OCC(O)CNCC(O)c1ccccc1 (stereo not drawn),-1.4,-1.5,-13.9,-23.8,-0.1,0.5
Cc1ccc(NC(=O)CCCSc2nc3ccccc3[nH]2)cc1,-4.4,-18.9,-3.1,4.6,6.4,-4.3
COc1ccc(C(CC(=O)c2ccccc2)CC(=O)c2ccccc2)cc1,-3.3,-7.6,-7.9,2.3,1.8,1.1
O=C(Nc1cccc(O)c1)c1ccc(NC(=O)c2cccs2)cc1,6.1,1.7,72.0,-23.6,1.2,36.5*
COc1cccc(C(=O)Oc2ccc(/C=N/Nc3ccc(C(=O)O)cc3)cc2OC)c1,-5.3,54.7*,-5.8,-24.2,-1.0,-3.7
O=C(Nc1ccccc1)Nc1sccc1-c1nc2ccccc2s1,7.6,5.5,19.5,19.2,25.6,21.5*
Cc1cccc2cc(-c3ccccc3)c(-c3ccccc3)c[n+]12,99.0*,5.7,11.9,.,2.3,-3.7
CCc1nccn1S(=O)(=O)c1ccccc1[N+](=O)[O-],-3.8,-9.1,-9.9,10.0,0.7,0.9
COCCn1c(=NC(=O)c2cc(Cl)sc2Cl)sc2cc(S(N)(=O)=O)ccc21,25.6,23.9,-2.4,14.4,-1.2,27.6*
COc1cc(OC)cc(-c2c(C#Cc3ccsc3)c3cc(-c4ccc5c(c4)OCO5)ccc3n2C)c1,6.9,.,.,-16.3,-0.9,-4.4
CSCCC(NS(=O)(=O)c1ccc(Cl)cc1)C(=O)OCC(=O)c1c(C)[nH]c2ccccc12 (stereo not drawn),7.5,31.8,22.0,2.7,6.3,17.5*
Cc1cc(NC(=O)c2ccc(F)c(S(=O)(=O)N3CCCCC3)c2)no1,.,-7.6,.,1.8,1.3,2.9
SMILES,Beta cell apopt,SKKanGAS inh,CSC inhib,Mdm2-MdmX inh,MPTP block,GRIN3A LBD mod
Cn1c(=O)c2c(SCC(=O)N3CCOCC3)nc(-c3ccccc3F)nc2n(C)c1=O,.,60.6*,-12.3,31.6,2.1,1.6
Cc1cc(=O)[nH]c(SCC(=O)OCc2ccccc2)c1C#N,-4.6,1.5,-4.0,-16.1,-1.0,-0.5
Cc1cccc(NC(=O)c2c(F)c(F)c(F)c(F)c2F)c1,3.1,9.6,-6.1,17.4,0.2,3.3
COc1ccc(C(=O)c2c3ccc(OC)cc3[n+]([O-])n2Cc2ccc(C(N)=O)cc2)cc1,-2.0,.,-4.6,6.7,0.0,0.6
CCOc1ccc(OCC(=O)Nc2ccc(OC)cc2[N+](=O)[O-])cc1,-3.9,-15.8,-9.5,8.4,-0.8,-2.5
COCCn1c(=NC(=O)c2ccc(S(=O)(=O)N3CCc4ccccc4C3)cc2)sc2cc(S(N)(=O)=O)ccc21,-6.2,12.9,4.4,7.3,-17.3,25.2*
